Test results reported in PubChem BioAssay AID651635 (National Center for Advancing Translational Sciences (NCATS), 2012).
In all, about 400,000 compounds went through this assay and about 1,900 (0.47%) were called active. Where a call stands in place of a potency, no number is given. About 14% were inconclusive and are not listed. The call rests on the fitted dose curve; in most records, active means well fitted cell-killing curve with a large enough effect; inconclusive means small, poorly fitted or top-dose-only effect, or effect the other way; inactive means no such curve, though single readings can be large or run the other way. Many of the other results were omitted from the sample, so actives are more common in it than they were.

test: Viability Counterscreen for Primary qHTS for Inhibitors of ATXN expression; conditions: S2 cells (HEK-293 line with an ATXN2-luciferase reporter) viability, CellTiter-Fluor protease fluorescence, 24 h; series mostly up to 56.7 µM; further: nearly all actives have a fitted effect of over 40% in size
Potency means the concentration at half of the fitted maximal effect.

Row | Structure (SMILES) | Potency | activity change, negative = cytotoxicity
1 | O=C(CCN1Cc2ccccc2OC(c2ccccc2)C1)N[C@@H]1CS(=O)(=O)C[C@H]1O (some centres not stated) | inactive | –
2 | CCOC(=O)Cc1cccc(-c2cc(CCCCCCc3ccc(O[C@H]4O[C@H](COC(C)=O)[C@@H](OC(C)=O)[C@H](OC(C)=O)[C@@H]4OC(C)=O)c(-c4cccc(CC(=O)OCC)c4)c3)ccc2O[C@H]2O[C@H](COC(C)=O)[C@@H](OC(C)=O)[C@H](OC(C)=O)[C@@H]2OC(C)=O)c1 | inactive | –
3 | Cc1cc2nc(C)n(CCCNC(=O)Nc3ccccc3)c2cc1C | inactive | –
4 | CC(C)(C)S(=O)N1Cc2cc(C(=O)NCCCN3CCOCC3)nc(-c3cccc(-c4cc5ccccc5o4)c3)c2[C@H]1CCO (some centres not stated) | inactive | –
5 | Cc1oc2ccc(O)c(CN3CCCCC3)c2c1C(=O)Nc1cccc(C(F)(F)F)c1 | 28.2 µM (active) | –
6 | Cc1cc2ncn(CCCCOc3ccccc3)c2cc1C | inactive | –
7 | CCC(C(=O)OCCN(CC)CC)c1ccccc1 (configuration not stated) | inactive | –
8 | Cn1c(=O)[nH]c(=O)c2c1nc(N1CCN(C(c3ccccc3)c3ccccc3)CC1)n2CCO | 3.16 µM (active) | –
9 | COc1ccccc1NC(=O)c1oc2ccccc2c1NC(=O)COc1ccccc1OC | inactive | –
10 | CC[n+]1cc(C)ccc1/C=C/c1ccc(N(C)C)cc1 | 25.1 µM (active) | –
11 | O=CNc1cc(-c2ccc(C(=O)N3CCOCC3)cc2)cn2c(-c3ccc(F)cc3)cnc12 | inactive | –
12 | CN(C)CCNC(=O)c1ccc(-c2cn3c(-c4ccc(Oc5ccccc5)cc4)cnc3cn2)cc1 | inactive | –
13 | CC1(C(=O)NCC2CCOCC2)Cc2c(-c3cccc(C(N)=O)c3)ccnc2O1 (configuration not stated) | inactive | –
14 | O=C(Nc1ccncc1)c1ccccc1[N+](=O)[O-] | inactive | –
15 | CC(OC(=O)c1cccc(S(=O)(=O)N2CCOCC2)c1)C(=O)NCC1CCCCC1 (configuration not stated) | inactive | –
16 | COC(=O)/C=C(/C)N | inactive | –
17 | CC(=O)Oc1ccccc1C(=O)Nc1ncc([N+](=O)[O-])s1 | 39.8 µM (active) | –
18 | CO[C@]1(NC(=O)CSC(F)F)C(=O)N2C(C(=O)O)=C(CSc3nnnn3CCO)CO[C@H]21 | inactive | –
19 | COc1cc(C(=O)OC(C)C(=O)NCC2CCCCC2)cc(NC(=O)c2ccco2)c1OC (configuration not stated) | 31.6 µM (active) | –
20 | CCN1CCN(Cc2c(O)ccc3oc(C)c(C(=O)Nc4ccc(C)cc4C)c23)CC1 | inactive | –
21 | CC(OC(=O)c1ccc([N+](=O)[O-])cc1)C(=O)NCC1CCCCC1 (configuration not stated) | inactive | –

Row | Structure (SMILES) | Potency | activity change, negative = cytotoxicity
22 | O=C1NC(CC(=O)N2CCC(n3c(C4CCC4)nc4cccnc43)CC2)c2ccccc21 (configuration not stated) | inactive | –
23 | COCCN1CCN(C(=O)c2sc3ncnc(NCC4CCCO4)c3c2C)CC1 (configuration not stated) | inactive | –
24 | Cc1oc2ccc(O)c(CN3CCOCC3)c2c1C(=O)Nc1cccc(Cl)c1C | inactive | –
25 | CC(Oc1ccccc1)C(=O)N[C@@H]1C(=O)N2[C@@H]1SC(C)(C)[C@@H]2C(=O)O (some centres not stated) | inactive | –
26 | COc1ccc(OCCCn2c(C)nc3cc(C)c(C)cc32)cc1 | 28.2 µM (active) | –
27 | CCCCC[C@H](C)N1C[C@@H](COCc2ccccc2)Oc2cc(N3CC[C@@H](N(C)C)C3)ccc2S1(=O)=O | 25.1 µM (active) | –
28 | CCCCN1CC(COCc2ccccc2)OCCS1(=O)=O (configuration not stated) | inactive | –
29 | CN1CCN(c2nc3c(c(=O)[nH]c(=O)n3C)n2Cc2cccc3ccccc23)CC1 | inactive | –
30 | CCN(CC)CCOC(=O)c1ccc(NC(=O)CNC(=O)c2ccccc2)cc1 | inactive | –
31 | COc1ccc(C(C#N)=C2C=CC(=NO)c3ccccc32)cc1 | inactive | –
32 | CC(=O)Nc1ccc(-c2cn3cccnc3n2)cc1 | inactive | –
33 | CC(=O)Nc1ccc(-c2csc(NC(=O)Nc3ccccc3)n2)cc1 | 15 µM (active) | –
34 | CCc1nc2c(OCCc3cccc(OC)c3)cccn2c1N(C)C(=O)c1ccc(C)cc1 | inactive | –
35 | Cn1c(=O)[nH]c(=O)c2c1nc(N1CCN(CCO)CC1)n2CCSc1nc2ccccc2s1 | inactive | –
36 | COCc1cccc(-c2csc(C(O)c3ccc(F)cc3)n2)c1 (configuration not stated) | inactive | –
37 | CN[C@@H]1[C@@H](O)[C@@H](O[C@@H]2[C@H](O)[C@H](O[C@H]3OC(CN)=CC[C@H]3N)[C@@H](N)C[C@H]2N)OCC1(C)O (some centres not stated) | inactive | –
38 | O=C(CSC1=NCCS1)Nc1nc(-c2ccccc2)cs1 | inactive | –
39 | Cc1ccccc1-c1ccc2c(c1)O[C@@H](CN(C)Cc1ccc(C(=O)O)cc1)[C@@H](C)CN([C@H](C)CO)S2(=O)=O | inactive | –
40 | CC[C@H](C)CCCCC(=O)N[C@@H](CCN)C(=O)N[C@H](C(=O)N[C@@H](CCN)C(=O)N[C@H]1CCNC(=O)[C@H]([C@@H](C)O)NC(=O)[C@H](CCN)NC(=O)[C@H](CCN)NC(=O)[C@H](CC(C)C)NC(=O)[C@@H](CC(C)C)NC(=O)[C@H](CCN)NC1=O)[C@@H](C)O | inactive | –
41 | NCC[C@H](O)C(=O)N[C@@H]1C[C@H](N)[C@@H](O[C@H]2O[C@H](CN)[C@@H](O)[C@H](O)[C@@H]2O)[C@H](O)[C@@H]1O[C@H]1O[C@H](CO)[C@@H](O)[C@H](N)[C@@H]1O | – | -2.32% [at 0.575 µM] (inactive)
42 | Cc1csc(NC(=O)Nc2ccccc2[N+](=O)[O-])n1 | inactive | –
